Data from PubChem BioAssay.
Unmarked numbers belong to inactive results. The source made the active and inactive calls.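 Rule for the calls: active = inhibition at or above 50% relative to wild type and mutant plate controls; inactive = inhibition below 50%.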

Assay: inhibitors of Chlamydomonas gravitaxis, primary screen, whole organism, Chlamydomonas reinhardtii, WT vs cilia-less mutant, absorbance, 96-well (AID 463189);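 note: 0% = wild type cc124 cells in DMSO and 100% = ciliumless bld1 mutant cells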
Settings: OD600 absorbance, 2 days, at 10 µM, stronger effect = higher value

| Compound | inhibition |
| --- | --- |
| CCC(=O)N1CCN(C(=O)c2ccccc2)CC1 | 0.644% |
| CN(C)C/C=C(/c1ccc(Br)cc1)c1cccnc1 | 108% (active) |
| CN1CCc2cc(NC(=O)Nc3cccnc3)ccc21 | 8.14% |
| O=C(O)CCC/C=C\C[C@@H]1[C@@H](/C=C/[C@H](O)C2Cc3ccccc3C2)[C@@H](F)C[C@@H]1O | -14% |
| O=C(N[C@@H](Cc1ccccc1)C(=O)CCl)OCc1ccccc1 | 0.05% |
| CC(C)(Sc1ccc(CCN(CCCCC2CCCCC2)C(=O)NC2CCCCC2)cc1)C(=O)O | -0.647% |
| Fc1ccc(C(OCCCc2cnc[nH]2)c2ccc(F)cc2)cc1 | -0.416% |
| Nc1ccc2c3c(cccc13)C(=O)NC2=O | 32.5% |
| CCCCCCCC/C=C\CCCCCCCC(=O)NCCc1ccc(O)c(O)c1 | -1.34% |
| COc1cc2c(cc1O)CC[C@@H]1[C@@H]2CC[C@]2(C)[C@@H](O)CC[C@@H]12 | -5.37% |
| COc1cc(CC(=O)O)ccc1O | -2.57% |
| CC(C)(C)NCC(O)COc1cccc2[nH]c(=O)[nH]c12 (stereo not given) | 3.61% |
| C[C@H]1CC2C3CCC4=CC(=O)C=C[C@]4(C)[C@@]3(Cl)[C@@H](O)C[C@]2(C)[C@@]1(O)C(=O)CO (stereo not given in full) | -2.71% |
| COC(=O)C1=C(C)NC(C)=C(C(=O)OCCN(C)Cc2ccccc2)C1c1cccc([N+](=O)[O-])c1 (stereo not given) | -0.607% |
| CCCCN1CCC(COC(=O)c2cc(Cl)c(N)c3c2OCCO3)CC1 | -6.29% |
| CN1C2CCC1CC(OC(c1ccccc1)c1ccccc1)C2 (stereo not given) | 1.86% |
| COc1ccccc1N1CCN(CCCCN2C(=O)c3ccccc3C2=O)CC1 | 1.35% |
| CN[C@H](CC(=O)O)C(=O)O | 6.26% |
| CCCCCCCCCCCCC/C=C/C(O)C(N)CO (stereo not given) | -1.48% |
| Nc1nc2ccc(Cl)cc2c2nc(-c3ccco3)nn12 | 1.54% |

| Compound | inhibition |
| --- | --- |
| O=C(/C=C/c1ccc(O)cc1)c1ccc(O)cc1O | 2.79% |
| C#C[C@]1(O)CC[C@H]2[C@@H]3CCC4=Cc5oncc5CC4(C)[C@H]3CCC21C (stereo not given in full) | 4.97% |
| Cc1nc(N=Nc2cc(S(=O)(=O)O)c3cc([N+](=O)[O-])cc(S(=O)(=O)O)c3c2)c(COP(=O)(O)O)c(C=O)c1O | 0.765% |
| CCCCCCCCCCCCCCCCOCC(COCC(F)(F)F)OP(=O)(O)OCO (stereo not given) | 6.55% |
| N[C@@H](CCCC(=O)O)C(=O)O | 6.53% |
| O=C(O)CCC(C(=O)O)N1C(=O)c2ccccc2C1=O (stereo not given) | 0.124% |
| CCCCCC[C@@H]([C@@H](C)O)n1cnc2c(N)ncnc21 | -0.492% |
| CNC(=O)[C@H]1O[C@@H](n2cnc3c(NCc4ccc(N)cc4)ncnc32)C(O)[C@H]1O (stereo not given in full) | -1.61% |
| c1cc(CN2CCCCC2)cc(OCCCNc2nc3ccccc3s2)c1 | 26.8% |
| CC[C@@H](C)[C@H]1O[C@]2(CC[C@@H]1C)C[C@@H]1C[C@@H](C/C=C(\C)[C@@H](O[C@H]3C[C@H](OC)[C@@H](O[C@H]4C[C@H](OC)[C@@H](O)[C@H](C)O4)[C@H](C)O3)[C@@H](C)/C=C/C=C3\CO[C@@H]4[C@H](O)C(C)=C[C@@H](C(=O)O1)[C@]34O)O2 | 22.3% |
| Nc1nc(Cl)nc2c1ncn2[C@@H]1O[C@H](CO)[C@H](O)C1O (stereo not given in full) | 1.82% |
| Nc1ccn([C@H]2CC[C@@H](CO)O2)c(=O)n1 | -7.35% |
| Cc1cc(N)c2ccccc2[n+]1CCCCCCCCCC[n+]1c(C)cc(N)c2ccccc21 | 147% (active) |
| NCCNS(=O)(=O)c1cccc2cnccc12 | -4.46% |
| CCn1c(=O)c2[nH]c(-c3ccccc3)nc2n(CC)c1=O | -1.12% |
| CN(C(=O)CCCOc1ccc2[nH]c(=O)ccc2c1)C1CCCCC1 | 3.15% |
| Nc1nc(N)c2nc(CNc3ccc(C(=O)NC(CCC(=O)O)C(=O)O)cc3)cnc2n1 (stereo not given) | 10.5% |
| O=C1c2ccccc2-c2n[nH]c3cccc1c23 | 34.8% |
| CO/N=C(\C(=O)N[C@@H]1C(=O)N2C(C(=O)O)=C(CSc3nc(=O)c(O)nn3C)CSC12)c1csc(N)n1 (stereo not given in full) | 7.64% |
| O=C(O)c1ccccc1Nc1ccccc1 | 8.09% |
